In PubChem BioAssay (NCI):
“And” between values parts separate entries of the source, which are not always exact repeats. Equal entries are not always repeated. The panel holds about 83,000 compounds, 20% with a hit somewhere; the sample as a whole holds those more often.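 A percent growth of 40 corresponds to 60% growth inhibition; 0 means no net growth; -100 means all cells died. Active threshold: below 10.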 The source made the active and inactive calls.

How the values were obtained:
Experiment in all cases: NCI-60 one-dose screen, 48 h (100 = growth as untreated, 0 = no growth, -100 = all killed)
Settings in all cases: 10 µM unless noted
[1] = test system: HT29 colon
[2] = test system: SNB-75 CNS
[3] = test system: SNB-19 CNS
[4] = test system: U251 CNS
[5] = test system: PC-3 prostate
[6] = test system: SK-MEL-5 melanoma
[7] = test system: UACC-62 melanoma
[8] = test system: LOX IMVI melanoma
[9] = test system: SK-MEL-28 melanoma
[10] = test system: SK-MEL-2 melanoma
[11] = test system: EKVX NSCLC
[12] = test system: SN12C renal
[13] = test system: UO-31 renal
[14] = test system: TK-10 renal
[15] = test system: CAKI-1 renal
[16] = test system: A498 renal
[17] = test system: CCRF-CEM leukemia
[18] = test system: MOLT-4 leukemia
[19] = test system: ACHN renal

Cc1ccc(C(=O)Nc2nc3c(s2)CN(Cc2ccccc2)CC3)cn1
growth [1]: 59.1% (inactive) | growth [2]: 66.9% (inactive) | growth [3]: 92.3% (inactive) | growth [4]: 92.9% (inactive) | growth [5]: 74.1% (inactive) | growth [6]: 79.3% (inactive) | growth [7]: 74.5% (inactive) | growth [8]: 87% (inactive) | growth [9]: 94.3% (inactive) | growth [10]: 93% (inactive) | growth [11]: 90.4% (inactive) | growth [12]: 89.7% (inactive) | growth [13]: 80.5% (inactive) | growth [14]: 89.4% (inactive) | growth [15]: 65.2% (inactive) | growth [16]: 89.9% (inactive) | growth [17]: 85.5% (inactive) | growth [18]: 95.6% (inactive)

CCOC(=O)N(O)c1ccc(/C=C/c2ccccc2)cc1
growth [1]: 66.8% (inactive) and 53.7% (inactive) | growth [2]: 93.6% (inactive) and 96.4% (inactive) | growth [3]: 91.2% (inactive) and 74.5% (inactive) | growth [4]: 54.6% (inactive) and 58.1% (inactive) | growth [5]: 55% (inactive) and 67.5% (inactive) | growth [6]: 66.2% (inactive) and 57.1% (inactive) | growth [7]: 29.4% (inactive) and -29.2% (active) | growth [8]: 60.2% (inactive) and 58.5% (inactive) | growth [9]: 103% (inactive) and 108% (inactive) | growth [10]: 66.5% (inactive) and 53.1% (inactive) | growth [11]: 91.8% (inactive) | growth [12]: 66.3% (inactive) and 62.6% (inactive) | growth [13]: 56.2% (inactive) and 57.4% (inactive) | growth [14]: 4.6% (active) | growth [19]: 76.2% (inactive) and 70.3% (inactive) | growth [15]: 51.7% (inactive) and 81.4% (inactive) | growth [16]: -67.4% (active) and -83.1% (active) | growth [17]: 55.2% (inactive) and 63% (inactive) | growth [18]: 59.4% (inactive) and 60.9% (inactive)

FC(F)(F)Sc1ccc(/C=C/c2cc(/C=C/c3ccc(SC(F)(F)F)cc3)n(-c3ccccc3)n2)cc1
growth [1]: 95.3% (inactive) | growth [2]: 82% (inactive) | growth [3]: 92.6% (inactive) | growth [4]: 90.4% (inactive) | growth [5]: 84.2% (inactive) | growth [6]: 98.3% (inactive) | growth [7]: 84.5% (inactive) | growth [8]: 97.1% (inactive) | growth [9]: 109% (inactive) | growth [10]: 101% (inactive) | growth [11]: 93.9% (inactive) | growth [12]: 100% (inactive) | growth [13]: 76.7% (inactive) | growth [14]: 100% (inactive) | growth [19]: 93.9% (inactive) | growth [16]: 86.8% (inactive) | growth [17]: 94.7% (inactive) | growth [18]: 95.6% (inactive)

COc1ccc(-c2nnc3n(C)c(=O)c4ccccc4n23)cc1O
growth [1]: 18.8% (inactive) | growth [2]: 9.51% (active) | growth [3]: 24.3% (inactive) | growth [4]: 15.1% (inactive) | growth [5]: 17.9% (inactive) | growth [6]: 19% (inactive) | growth [7]: 14.2% (inactive) | growth [8]: 39.1% (inactive) | growth [9]: 50.9% (inactive) | growth [10]: 30.3% (inactive) | growth [11]: 97.5% (inactive) | growth [12]: 30.3% (inactive) | growth [13]: 52.7% (inactive) | growth [14]: 51.4% (inactive) | growth [19]: 47.5% (inactive) | growth [15]: 35.2% (inactive) | growth [16]: 21.6% (inactive) | growth [17]: 10.7% (inactive) | growth [18]: 32.5% (inactive)

COc1cc(F)c(/C=C/c2cc(/C=C/c3cc(OC)c(OC)cc3F)n(-c3cc(F)cc(F)c3)n2)cc1OC
growth [1]: 22.9% (inactive) | growth [2]: 105% (inactive) | growth [3]: 56.7% (inactive) | growth [4]: -1.48% (active) | growth [5]: 10.4% (inactive) | growth [6]: 23.6% (inactive) | growth [7]: 26.8% (inactive) | growth [8]: 18.6% (inactive) | growth [9]: -28.1% (active) | growth [10]: 59.5% (inactive) | growth [11]: 57.7% (inactive) | growth [12]: 72.5% (inactive) | growth [13]: 85.4% (inactive) | growth [14]: 68.9% (inactive) | growth [19]: 117% (inactive) | growth [15]: 98.5% (inactive) | growth [16]: 92.4% (inactive) | growth [17]: 51.9% (inactive) | growth [18]: 71.5% (inactive)
